# Six1-Eya2 blk: qHTS Assay for Inhibitors of the Six1/Eya2 Interaction | activity change, % (concentration not given with the values) | Homeobox protein SIX1 (Homo sapiens) + Protein phosphatase EYA2 (Homo sapiens), … | AlphaScreen GST-Six1/His-Eya2 binding, biochemical; hits give low values | actives 0.56% (n = 360,000); in the data active = activity change below about -65%; inconclusive = mostly about -30% to -63%
# Target sequence (O00167 whole entry, looked up): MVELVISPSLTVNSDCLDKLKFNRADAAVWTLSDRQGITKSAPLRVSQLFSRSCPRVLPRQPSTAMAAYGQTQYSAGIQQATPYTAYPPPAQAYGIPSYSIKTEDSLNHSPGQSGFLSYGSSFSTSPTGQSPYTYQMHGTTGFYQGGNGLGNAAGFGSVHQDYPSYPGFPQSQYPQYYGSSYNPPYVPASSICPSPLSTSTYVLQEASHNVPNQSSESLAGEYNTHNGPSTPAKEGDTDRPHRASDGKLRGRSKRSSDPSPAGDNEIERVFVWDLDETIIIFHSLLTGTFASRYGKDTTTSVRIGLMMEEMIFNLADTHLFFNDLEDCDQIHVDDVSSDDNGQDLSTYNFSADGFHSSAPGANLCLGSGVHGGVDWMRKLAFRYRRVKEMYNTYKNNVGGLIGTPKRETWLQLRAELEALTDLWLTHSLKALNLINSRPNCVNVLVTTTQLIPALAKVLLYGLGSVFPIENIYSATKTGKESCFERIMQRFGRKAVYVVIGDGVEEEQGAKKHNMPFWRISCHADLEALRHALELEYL
# Target sequence (Q15475 whole entry, looked up): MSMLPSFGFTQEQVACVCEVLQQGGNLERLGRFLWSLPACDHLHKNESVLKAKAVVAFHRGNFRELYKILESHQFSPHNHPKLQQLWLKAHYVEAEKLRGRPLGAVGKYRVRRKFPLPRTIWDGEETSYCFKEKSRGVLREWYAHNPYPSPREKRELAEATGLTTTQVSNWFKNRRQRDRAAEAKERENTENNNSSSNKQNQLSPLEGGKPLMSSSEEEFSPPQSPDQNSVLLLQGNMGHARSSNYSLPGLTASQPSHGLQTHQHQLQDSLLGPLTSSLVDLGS
#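 Homogeneous AlphaScreen proximity assay pairing GST-Six1 with His-tagged Eya2 (added as 5X mix: 250 nM and 500 nM) in 50 mM Tris pH 8.0, 300 mM NaCl, 1 mM TCEP. Glutathione donor and nickel acceptor beads; 1 h, 37 °C, dark.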
# CtBP-E1A blk: qHTS Assay for Inhibitors of the CtBP/E1A Interaction; CtBP / adenovirus E1A interaction (AlphaScreen); AlphaScreen GST-E1A/His-CtBP binding, 1536-well; hits give low values; activity change, % (test concentration not listed); actives 0.49% (n = 340,000); in the data active = activity change below about -65%; inconclusive = mostly about -30% to -63%
#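 GST-E1A and His-tagged CtBP (125 nM each as 5X stock) were preincubated with pin-transferred compound for 2 h at 37 °C in the dark, then glutathione donor and nickel acceptor beads were added for 1 h before AlphaScreen reading.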
# DT40 TDP1 no CPT: qHTS for Inhibitors of human tyrosyl-DNA phosphodiesterase 1 (TDP1): qHTS in cells in absence of CPT; DT40 Tdp1-/- hTDP1 cells, no CPT, ATP luminescence, 48 h; Potency, µM (highest dose often 46.2 µM), for the others: at the top dose activity change, negative = growth inhibition, hits mostly inhibitors; actives 15% (n = 420,000); AID 686978, 2013; also: potency is read from the fitted curve at half-maximal effect; nearly all actives have a fitted effect of over 55% in size
#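 No-CPT arm: Tdp1-/-;hTDP1 DT40 cells (400/well) plus compounds, incubated ≥48 hr at 37 °C. Readout CellTiter-Glo luminescence.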
# TDP1 block: qHTS Assay for Inhibitors of Tyrosyl-DNA Phosphodiesterase (TDP1); recombinant TDP1, AlphaScreen DNA substrate cleavage; Potency, µM (series often up to 130 µM), for the others: at the highest dose activity change, negative = inhibition, most hits filed as inhibitors; actives 0.28% (n = 350,000); also: potency is read from the fitted curve at half-maximal effect; nearly all actives have a fitted effect of over 40% in size
#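 Tdp1 1 nM final; 15 min RT w/ cpd; substrate 15 nM, 5 min; beads 10 ug/ml, 10 min; AlphaScreen read. Neg ctrl: no enzyme.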
# IL1B secr inh: qHTS for Inhibitors of Inflammasome Signaling: IL-1-beta AlphaLISA Primary Screen; activity change, % at 57.5 µM; THP-1 LPS/ATP IL-1B secretion, AlphaLISA, 16 h; hits give low values; AID 743279, 2014; actives 4.7% (n = 360,000); in the data active = activity change below about -50%; inconclusive = mostly about -30% to -49%
#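 Secreted IL-1B measured by AlphaLISA bead assay after 16 h compound exposure of THP-1 cells; compounds (final up to 57.5 uM) added 1 h before LPS (250 ng/mL) and ATP (1.25 mM) stimulation; lower signal means less secretion.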
# DT40 TDP1 CPT: qHTS for Inhibitors of human tyrosyl-DNA phosphodiesterase 1 (TDP1): qHTS in cells in presence of CPT; chicken DT40 Tdp1-/-;hTDP1 cells + 20 nM CPT, ATP luminescence, 48 h; Potency, µM (highest dose often 46.2 µM), for the others: at the highest dose activity change, negative = growth inhibition, most hits filed as inhibitors; actives 12% (n = 420,000); AID 686979, 2013; also: potency is read from the fitted curve at half-maximal effect; nearly all actives have a fitted effect of over 55% in size
#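 Chicken DT40 Tdp1-/- cells complemented with human TDP1, 400 cells/well, exposed to compounds plus 20 nM camptothecin for at least 48 h at 37 C; viability read as ATP content by CellTiter-Glo luminescence.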
# * hit, by the source's call; ? = inconclusive; · = no result shown; [ ] = another dose, or the depositor's remark. Rows were chosen to be rich in hits. Some 18% of all compounds tested hit in one or more screens of this group. Unless noted, calls follow the shape of the dose curve; as a rule, active = well fitted curve in the direction sought with a large enough effect; inconclusive = small, poorly fitted or top-dose-only effect, or another doubt; inactive = no such curve, though single readings can be large; an effect the other way counts as inactive or inconclusive. % is scaled to controls: 0 for no effect and ±100 for the full control effect.
SMILES,Six1-Eya2 blk,CtBP-E1A blk,DT40 TDP1 no CPT,TDP1 block,IL1B secr inh,DT40 TDP1 CPT
CCOC(=O)N1CCN(c2c(N3CC=C(c4ccccc4)CC3)c(=O)c2=O)CC1,-9,1,16µM*,·,-4,21µM*
CC(C)C1N=C2c3ccccc3N=C(SCc3cc(=O)n4cc(Cl)ccc4n3)N2C1=O (stereo not given),0,3,15µM*,2%,17,?
COc1cccc(C(=O)Nc2ccc3[nH]ncc3c2)c1,-2,0,-29%,·,-57*,-5%
CCN1CCN(c2ncnc3scc(-c4ccc(C)cc4)c23)CC1,?,-13,?,2%,-15,?
COc1ccc2c(-c3ccc(OCCN4CCCCC4)cc3)c(-c3ccccc3OC)sc2c1,?,-22,15µM*,6%[56.1 µM],-20,-104%
CC[C@]12c3[nH]c4cc(-c5ccco5)ccc4c3CCN1C(=O)[C@@H](CC(=O)NCCCOC)C[C@@H]2C(=O)N1CCN(C(=O)C2CC2)CC1,-1,0,?,0%[56.1 µM],-1,?
COc1cccc(C2C=C(c3cccs3)Nc3ncnn32)c1OC (stereo not given),0,1,-43%,7%,-5,?
CCOc1ccc(N/C(=N/c2nc(C)cc(C)n2)NC(=O)CC)cc1,1,·,?,0%,0,?
CC(=O)Nc1cccc(NC(=O)c2ccc3c(c2)CCN3S(=O)(=O)c2ccccc2)c1,-3,-4,?,4%,?,?
O=C(COC(=O)c1ccc(Sc2ccccc2)c([N+](=O)[O-])c1)NC1CCCc2ccccc21 (stereo not given),0,-2,-2%,1%,39,0%
CN(Cc1ccccc1)C(=O)c1ccc2c(c1)N(Cc1ccccc1F)C(=O)c1ccccc1S2(=O)=O,·,·,9.2µM*,5%,·,?
CN(C(=S)Nc1ccc(SC(F)F)cc1)c1ccc(O)cc1,-2,-3,?,5%,-54*,?
COc1cccc(CC(NC(C)=O)C(=O)NC2CCN(c3c4c(nc5ncnn35)CCC4)CC2)c1OC (stereo not given),·,·,·,-2%,·,·
O=C(c1cccs1)N1CCCc2cc(NS(=O)(=O)c3ccc(F)cc3)ccc21,·,·,-79%,9%,·,21µM*
COc1ccc(OC)c(NC(=O)c2oc(=O)c3ccccc3c2-c2ccccc2)c1,·,·,21µM*,5%,·,?
O=C(CSc1nc2ccccc2n1Cc1cccc(F)c1)N1CCN(c2ccc(F)cc2)CC1,·,·,?,4%,·,?
COc1cccc(C(C(=O)NC2CCCC2)N2CCN(c3cc(C)ccc3C)CC2)c1OC (stereo not given),-7,-3,21µM*,·,-59*,21µM*
Cc1ccc(OC(C)C(=O)Nc2cc(C)on2)cc1 (stereo not given),0,3,10%,0%,8,-15%
CCN(CC)CC#CCOC(=O)C(O)(c1ccccc1)C1CCCCC1 (stereo not given),-1,?,8.2µM*,6%,-23,21µM*
COc1ccc(CNC(=O)c2ccc(N3CCCC3)c(NC(=O)NCc3ccc(C)cc3)c2)cc1,·,·,?,-1%,·,16µM*
CNc1nc(-c2ccc3c(c2)CCN3C(=O)c2ccc(F)cc2)cs1,-8,·,?,4%,-7,?
COc1ccc(CC(=O)OCC(=O)NC2CCCCC2)cc1,-3,·,-13%,-1%,-10,-5%
CCCCOC(=O)Nc1nnc(CCOCC)s1,-10,-11,-14%,-4%,-9,-23%
O=C(O)C1CCN(S(=O)(=O)c2cccc3nsnc23)CC1,2,3,25%,8%,23,1%
Cc1ccc(NC(=O)/C=C/c2ccc(C)o2)c(C)c1,·,·,?,-3%,·,?
SMILES,Six1-Eya2 blk,CtBP-E1A blk,DT40 TDP1 no CPT,TDP1 block,IL1B secr inh,DT40 TDP1 CPT
CC(=O)c1cccc(NC(=O)C2Cc3c(-c4ccco4)ccnc3O2)c1 (stereo not given),2,0,16µM*,·,0,?
Cc1[nH]c2ccccc2c1C1(O)C(=O)N(Cc2ccc(Cl)cc2)c2ccccc21 (stereo not given),·,·,5.2µM*,2%,·,5.8µM*
COC(=O)C1CC(Cl)CN1c1ncc(C(F)(F)F)cc1Cl (stereo not given),-16,0,-23%,-2%,51,-22%
CC(C)OC(=O)CSc1nnc(CNc2cccc(Cl)c2)n1C,-8,-1,-8%,0%,-18,-6%
CC(C)(C)NC(=O)C(C1CC1)n1c(-c2ccccc2)nc2ccccc21 (stereo not given),-3,-1,8.2µM*,·,17,10µM*
CC(=O)Nc1ccc(S(=O)(=O)Nc2ccc(Cl)cn2)cc1,-5,-1,-5%,·,8,-6%
COc1ccc(NS(=O)(=O)c2ccc3[nH]c(=O)ccc3c2)cc1OC,·,·,-30%,9%,·,-20%
C=C1CCN([C@H](C(=O)OCc2cccc(C)c2)C(C)C)S(=O)(=O)c2ccccc21,11,-25,15µM*,·,15,?
CCOC(=O)c1c(C)[nH]c(C(=O)OCC(=O)NC(C)(C)C)c1C,-8,-2,18µM*,5%,-10,?
NS(=O)(=O)c1cccc(NC(=O)CCCNC(=O)c2ccc(Cl)cc2)c1,-4,-19,10%,2%,98,4%
Clc1cc(-c2ccccc2)nc(-c2ccccc2)n1,35,22,-21%,·,-52*,?
CCN1CCN(c2cc(C)c3cc(NC(=O)c4ccc5c(c4)OCO5)ccc3n2)CC1,-25,-4,15µM*,5%,20,12µM*

# High-throughput results as filed in PubChem BioAssay.
